hNpr1 antagonist: Natriuretic polypeptide receptor (hNpr1) antagonism - Primary qHTS. Atrial natriuretic peptide receptor 1 (Homo sapiens), P16066. HEK293 hNpr1 GloSensor cGMP, ANP-stimulated luminescence. Potency, µM (doses to about 46.3 µM), for the others: at the top dose activity change, negative = inhibition, actives largely listed as inhibitors. 76,000 compounds, 1.6% hits. AID 1347048, 2019; calls by dose curve; note: nearly all actives have a fitted effect of over 60% in size
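Compound pre-incubated 30 min at room temperature on GloSensor-loaded HEK293 cells stably carrying hNpr1 and the pGS-40F cGMP biosensor. Stimulation uses hNppA at 0.1 nM final; luminescence is taken at baseline and 20 min post-agonist.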
HEK cytotox: Cytotoxic Profiling in HEK 293 Cell Line of Diverse Libraries Using Quantitative High-Throughput Screening. HEK 293 viability, ATP luminescence (CellTiter-Glo), 48-72 h. 94,000 compounds, 6.6% hits. AID 1345083, 2018. Potency, µM (doses to about 115 µM), for inactives: at the top dose activity change, negative = cytotoxicity, hits mostly inhibitors; note: nearly all actives have a fitted effect of over 60% in size
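Read-out: CellTiter-Glo ATP luminescence. Cells: HEK 293, 250 cells/well. Exposure: 48 or 72 hr, 37 degree Celsius.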
NIH3T3 tox: Cytotoxic Profiling in NIH 3T3 Cell Line of Diverse Libraries Using Quantitative High-Throughput Screening; NIH 3T3 viability, CellTiter-Glo ATP luminescence, 48-72 h; Potency, µM (series often up to 96.7 µM), for inactives: top-dose activity change, negative = cytotoxicity, hits mostly inhibitors; 94,000 compounds, 4.3% hits; note: nearly all actives have a fitted effect of over 55% in size
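ATP-dependent luminescence (CellTiter-Glo) served as the viability signal for NIH 3T3 cells treated with compound for 48 or 72 hr at 37 °C.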
GPT2 inhibitor: Primary qHTS assay for inhibitors of Glutamate pyruvate transaminase 2 (GPT2); Potency, µM (top dose mostly 57.7 µM), for the others: top-dose activity change, negative = inhibition, most hits filed as inhibitors; Alanine aminotransferase 2 (Homo sapiens), Q8TD30; 100,000 compounds, 0.25% hits; Recombinant GPT2, coupled pyruvate oxidase/HRP Amplex Red fluorescence; note: nearly all actives have a fitted effect of over 60% in size
Target sequence (Q8TD30 whole entry, looked up): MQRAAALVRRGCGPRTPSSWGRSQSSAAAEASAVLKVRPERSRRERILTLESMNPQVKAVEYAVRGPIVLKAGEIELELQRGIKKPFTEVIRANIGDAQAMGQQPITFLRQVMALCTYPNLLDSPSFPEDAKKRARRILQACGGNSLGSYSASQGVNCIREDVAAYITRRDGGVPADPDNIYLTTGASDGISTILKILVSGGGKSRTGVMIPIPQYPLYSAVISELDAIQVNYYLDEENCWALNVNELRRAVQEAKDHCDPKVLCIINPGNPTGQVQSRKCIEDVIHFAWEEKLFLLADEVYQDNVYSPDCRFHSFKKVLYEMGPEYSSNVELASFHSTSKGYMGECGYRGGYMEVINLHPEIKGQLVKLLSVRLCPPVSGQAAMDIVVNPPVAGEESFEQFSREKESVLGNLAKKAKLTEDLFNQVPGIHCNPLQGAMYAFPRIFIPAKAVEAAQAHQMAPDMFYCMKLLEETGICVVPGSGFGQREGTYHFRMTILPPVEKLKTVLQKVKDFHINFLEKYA
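Fluorescence read-out: pyruvate from GPT2 turnover coupled to pyruvate oxidase, HRP and Amplex Red (0.2mM ThPP, 0.2U/mL PO and HRP, 50uM Amplex final). Substrates 250uM a-KG, 2mM L-alanine; enzyme 10ng/uL; 30 min RT.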
Luciferase inh: Firefly luciferase inhibition profiling of diverse chemical library using quantitative high-throughput screening; Luciferin 4-monooxygenase (Photinus pyralis), P08659; purified P. pyralis luciferase, luminescence, biochemical; Potency, µM (titrated, usually from 115 µM), hits mostly inhibitors; 76,000 compounds, 2.5% hits; note: nearly all actives have a fitted effect of over 65% in size
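Cell-free enzyme assay, 10nM P. pyralis luciferase, luciferin and ATP each at 10uM. Inhibition profiled over a 6-point titration, read as luminescence.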
* hit, by the source's call; i = inactive; ? = inconclusive; · = no result given; [ ] = dose if it differs, or a comment. Rows were chosen to be rich in hits. Some 10% of all compounds tested hit in one or more screens of this group. Unless noted, calls come from the whole dose curve; as a rule, active = well fitted curve in the direction sought with a large enough effect; inconclusive = small, poorly fitted or top-dose-only effect, or another doubt; inactive = no such curve, though single readings can be large; an effect the other way counts as inactive or inconclusive. % is set by controls: 0 for no effect and ±100 for the full control effect; potency is the fitted concentration of half-maximal effect.

SMILES	hNpr1 antagonist	HEK cytotox	NIH3T3 tox	GPT2 inhibitor	Luciferase inh
CC(C)NC(=O)c1ccc2nc(-c3cccnc3)oc2c1	·	-23%[172 µM]	-10%[138 µM]	i	·
O=C(NC1CCN(c2ccnc3ccnn23)C1)c1ccc2c(c1)OCO2 (centres undefined)	·	?	?	3%	·
Clc1ccc(CNC2(Cc3cc(COc4ccccc4)on3)COC2)cc1	-21%[70.6 µM]	79µM*	?	?	i
Cc1nn2c(c1-c1ccccc1Oc1ccccc1)N(C(=O)Cc1ccccc1)CCC2	?	79µM*	?	-11%[88.5 µM]	i
COc1ccc(OCC2(C)COc3ccc(C(=O)NCc4ccco4)cc3N2)cc1 (centres undefined)	?	?	?	-22%[88.5 µM]	i
O=C(c1ccc(C(F)(F)F)cc1)N1CCCC1C(=O)N1CCCC1c1nc2ccncc2[nH]1 (centres undefined)	·	-15%	-33%	-12%	·
O=C(c1ccc2ccccc2n1)N1CCC(c2nc(CCOCC3CC3)no2)C1 (centres undefined)	·	-7%	-23%	-1%	·
Cc1cc2cc(-c3c(C)noc3C)nc(NCCN(C)C)c2o1	-3%[70.6 µM]	100µM*	?	5%[88.5 µM]	i
COc1ccccc1-c1ccc2ncc(Nc3ccc(CN4CCN(C)CC4)cc3)n2n1	-12%[70.6 µM]	50µM*	25µM*	?	i
Cc1ccccc1CC(=O)N1CCCC(c2noc(COc3ccccc3)n2)C1 (centres undefined)	-15%	45µM*	?	-7%	i
CN(C)CCn1nnnc1SCC1=C(C(=O)O)N2C(=O)[C@@H](NC(=O)Cc3csc(N)n3)[C@H]2SC1	·	·	·	18µM*	·
Cc1ccccc1CN1Cc2nc(Nc3ccccc3)ccc2OCC1=O	-21%[70.6 µM]	71µM*	?	i	i
COc1c[nH]c(CN2CCCC(CCc3ccccc3C)C2)cc1=O (centres undefined)	0%	-26%	-11%	i[11.5 µM]	i
CCS(=O)(=O)c1ccc2oc([C@H]3CCN(Cc4c[nH]c5ccccc45)C3)nc2c1	-10%[70.6 µM]	?	?	0%[88.5 µM]	i
Cc1cccc2c1nc1n2[C@@H](CNC2CCC2)COC1	-6%[70.6 µM]	?	-33%[174 µM]	1%[88.5 µM]	i
COCCNC(=O)C1CCN(c2ccnc3ccnn23)CC1	·	1%	-16%	5%	·
Cc1ccccc1Cn1cc(-c2ccncc2)cc1C(=O)Nc1ccc2c(c1)OCO2	-16%	35µM*	?	i	?
COc1ccc(NC(=O)N2Cc3[nH]cnc3C[C@H]2c2nc(-c3ccc(F)c(Cl)c3)no2)cc1	?	?	32µM*	0%	?
CC(C)C[C@@H]1N[C@H](C(=O)NC2CCC2)Cc2cn(Cc3ccccn3)c3cccc1c23	-24%[70.6 µM]	28µM*	35µM*	-6%[88.5 µM]	i
COc1ccc(CN2CC(Oc3ccc(F)c(C)c3)C2)cc1	-5%[70.6 µM]	89µM*	?	i	i
CC(=O)Nc1ccc(CN2CCC3(CC2)CNc2ccccc2[S+](=O)([O-])N3)cc1	2%	-7%	-8%	i	i
COc1ncc(-c2nccc3c(=O)cc(N(C)c4ccccc4)oc23)cn1	1%[70.6 µM]	-26%[172 µM]	32µM*	-3%[88.5 µM]	i
Cc1ccc(CN2CCCCCCNC(=O)CC2c2ccccc2)o1 (centres undefined)	-1%	?	?	3%	i
Clc1cccc(COc2cncc(N3CCNCC3)n2)c1	·	·	·	2%	·
CCC1(N2CCN(C(=O)CCc3c[nH]c4ccccc34)CC2)CCN(C(=O)NC)C1 (centres undefined)	-14%	-21%	-18%	-11%	?
SMILES	hNpr1 antagonist	HEK cytotox	NIH3T3 tox	GPT2 inhibitor	Luciferase inh
COc1ccc(OC)c(CN2CCNc3cnc(-c4ccccc4)cc3C2)c1	-22%[70.6 µM]	56µM*	89µM*	-9%[88.5 µM]	i
CCS(=O)(=O)N1CCN(c2ccc(Nc3ncc(C(N)=O)c(NC4CC4)n3)cc2)CC1	·	·	·	i	·
O=C(C1CC1)N1CCCC(C(=O)N2CCC(c3nc4ncccc4[nH]3)C2)C1 (centres undefined)	·	4%	-19%	-21%	·
CC1(C)[C@H](Cc2cc(CN3CCCCC3)on2)C[C@@H]1NCc1ccccn1	-4%[70.6 µM]	?	112µM*	2%[88.5 µM]	i
Cn1cc(-c2ccc3c(n2)CN(Cc2ccc(C(F)(F)F)cc2)C(=O)CO3)cn1	-16%[70.6 µM]	?	32µM*	-27%[88.5 µM]	i
Cc1cc(C)cc(-c2ccc(C=O)cc2)c1	·	126µM*	?	-5%[88.5 µM]	·
C=CCn1cc2c3c(cccc31)[C@H](CC(C)C)N[C@H](C(=O)NCCOC)C2	-2%[70.6 µM]	56µM*	89µM*	2%[88.5 µM]	?
COc1ccc(-c2cccc(C(=O)NCCCOC(C)C)c2)nn1	·	-19%[172 µM]	-27%[138 µM]	·	·
O=C(CC(c1ccccc1)c1ccccc1)N1CCN(C(c2ccccc2)c2ccccc2)CC1	·	·	·	-4%	·
CN1CCCCCC(O)c2cc(C(=O)N3CCc4ccccc43)ccc21 (centres undefined)	?	?	35µM*	?	?
O=C(c1cc(C2CC2)nc2onc(C3CCCN3)c12)N1CCOCC1 (centres undefined)	·	-14%	-8%	i	·
COc1ccc(C(=O)NCCn2cccc2-c2nc(-c3ccccc3)no2)cc1F	-16%	-2%	-20%	1%	i
C=CCNC(=O)CCc1c(C)nn(-c2ccccc2)c1Oc1ccc(F)cc1F	-13%	?	?	i	i
Cc1ccc(C2NC(=O)N(CC(=O)Nc3ccc(F)c(F)c3)C3=C2C(=O)OC3)cc1 (centres undefined)	-13%	20µM*	?	i	i
O=C(C1CCCC1)N1CCC2(CC1)CC(N(Cc1ccc(F)cc1)C1CC1)CCO2 (centres undefined)	-23%	?	?	i	i
O=C(NCc1cccc(C(F)(F)F)c1)C1CN(C2CCCC2)C(=O)N1 (centres undefined)	·	?	?	-6%[88.5 µM]	·
COc1ccc(-c2nnc(C[C@@H]3C[C@@H](C(C)C)[C@H](CN4CCN(c5ncccn5)CC4)C=C3C)o2)cc1	-27%	40µM*	?	-6%	i

Screening results deposited in PubChem BioAssay by National Center for Advancing Translational Sciences (NCATS).
